This is a sample that favours compounds with a hit; in the whole collection about 3.3% have one here.
Rpn11 block: Rpn11 (PSMD14) deubiquitinase inhibitors, primary screen, biochemical, fluorescence polarization, uHTS | 26S proteasome non-ATPase regulatory subunit 14 (Homo sapiens), O00487 | human 26S proteasome, Ub4-pepOG fluorescence polarization; 20S core pre-blocked with epoxomicin | inhibition, % at 20 µM | 0.59% of 360,000 active | AID 588493, 2011;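 active = inhibition at 20 µM, scaled to each plate's controls, above about 33%, limit read from the data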
PHOSPHO1 block: PubChem AID 1565; recombinant PHOSPHO1, absorbance phosphatase assay; inhibition, % at 13.3 µM; 1.1% of 290,000 active; in the data active = inhibition above about 60%
HNF4A DNA FP: change in binding of human HNF4A to DNA, primary screen, biochemical, fluorescence polarization, FITC-DNA; 1 h; activity change, % at 10 µM; 0.3% of 360,000 active; AID 1224865, 2016; in the data active = activity change above about 30%, passing the limit was not always enough
NRP1-CendR mod: modulators of CendR peptide binding to NRP-1, primary screen, biochemical, fluorescence polarization, uHTS; Neuropilin-1 (Homo sapiens), O14786; FAM-RPARPAR peptide binding to NRP-1; inhibition, % at 25 µM; 0.85% of 360,000 active; AID 602438, 2012;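 active = inhibition or corrected inhibition above about 18%, plus a signal ratio from 0.5 to 1.5, limit read from the data, passing the limit was not always enough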
Target sequence (O14786 whole entry, looked up): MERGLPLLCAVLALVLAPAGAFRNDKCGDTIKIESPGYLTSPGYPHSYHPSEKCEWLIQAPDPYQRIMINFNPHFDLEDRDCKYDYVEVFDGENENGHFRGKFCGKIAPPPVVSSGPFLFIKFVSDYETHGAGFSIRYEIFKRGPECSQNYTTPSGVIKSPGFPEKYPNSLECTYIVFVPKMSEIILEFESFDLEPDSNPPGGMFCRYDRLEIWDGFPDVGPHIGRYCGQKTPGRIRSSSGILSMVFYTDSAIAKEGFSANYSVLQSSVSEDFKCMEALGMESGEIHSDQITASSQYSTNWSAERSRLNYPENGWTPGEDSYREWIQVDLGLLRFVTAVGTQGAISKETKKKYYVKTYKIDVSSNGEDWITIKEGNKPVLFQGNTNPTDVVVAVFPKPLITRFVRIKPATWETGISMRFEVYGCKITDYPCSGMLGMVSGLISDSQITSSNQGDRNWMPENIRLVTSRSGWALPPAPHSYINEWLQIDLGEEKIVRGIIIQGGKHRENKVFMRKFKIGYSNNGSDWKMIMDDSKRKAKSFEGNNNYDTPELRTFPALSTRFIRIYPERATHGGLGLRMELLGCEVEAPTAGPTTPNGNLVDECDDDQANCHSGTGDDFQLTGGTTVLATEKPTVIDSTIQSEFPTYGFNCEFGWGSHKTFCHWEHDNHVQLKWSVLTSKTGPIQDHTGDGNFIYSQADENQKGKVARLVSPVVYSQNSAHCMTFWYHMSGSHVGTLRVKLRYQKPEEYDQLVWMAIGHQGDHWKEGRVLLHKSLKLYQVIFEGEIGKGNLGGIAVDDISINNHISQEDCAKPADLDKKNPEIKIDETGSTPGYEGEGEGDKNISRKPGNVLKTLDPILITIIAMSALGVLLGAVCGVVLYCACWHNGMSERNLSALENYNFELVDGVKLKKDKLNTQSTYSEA
TPT1 inh: Candida albicans TPT1 enzyme inhibitors, primary screen, biochemical, fluorescence polarization; inhibition, % at 5 µM; 0.81% of 300,000 active; tRNA 2'-phosphotransferase TPT1 (Candida albicans SC5314); recombinant caTPT1, FP RNA substrate dephosphorylation; AID 1962, 2009;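 active = inhibition above the mean of all tested compounds plus 3 SD, set per screening campaign, cut at about 24% in these data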;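 note: plate controls were DMSO alone for no effect and ferristatin control at 100 nM for full effect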
Fh CTSL1 inh: Fasciola hepatica cathepsin L1 inhibitors, primary screen, counter-screen for PFM18AAP inhibitor project, biochemical, QFRET, fluorogenic peptide substrate | recombinant F. hepatica cathepsin L1, Z-Leu-Arg-MCA fluorescence | AID 1906, 2009 | inhibition, % at 5.96 µM | 0.49% of 300,000 active;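 active = inhibition above the mean of all tested compounds plus 3 SD, set per screening campaign, cut at about 17% in these data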;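 note: 0% = plate median of test compound wells and 100% = 1 µM Z-Phe-Ala-diazomethylketone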
Starred values were filed as active, the others as inactive.

What do the screens show for `Cc1nnc(NC(=O)c2ccc(S(=O)(=O)N3CCCCCC3)cc2)o1`?
Rpn11 block: -4.4; PHOSPHO1 block: 63.3*; HNF4A DNA FP: 0.9; NRP1-CendR mod: 11.0; TPT1 inh: 1.5; Fh CTSL1 inh: -1.6

How did N#CC1=C(N)Oc2c(ccc3ccccc23)C1c1cccs1 (centres undefined) do in these assays?
PHOSPHO1 block: 92.7*; TPT1 inh: 6.6; Fh CTSL1 inh: 0.5

Results for COc1ccc(C(=O)c2nccc3cc(OC)c(OC)cc23)cc1OC ?
Rpn11 block: -2.5; HNF4A DNA FP: -2.5; NRP1-CendR mod: 26.4*

How did COc1ccc(C2=NN(C(N)=S)C(c3ccccc3)C2)cc1 (centres undefined) do in these assays?
Rpn11 block: -1.5; PHOSPHO1 block: 1.8; HNF4A DNA FP: -1.1; NRP1-CendR mod: -1.6; TPT1 inh: -3.2; Fh CTSL1 inh: 55.3*

Results for O=C(Cn1c2[n+](c3ccc(C(F)(F)F)cc31)CCCCC2)Nc1ccccc1 ?
Rpn11 block: -9.3; PHOSPHO1 block: 9.4; HNF4A DNA FP: 2.0; NRP1-CendR mod: -9.7; TPT1 inh: -0.2; Fh CTSL1 inh: 2.7

What do the screens show for `CC(=O)Nc1ccc(NC(=O)N2CCCCC2)cc1`?
Rpn11 block: -0.1; PHOSPHO1 block: -27.1; HNF4A DNA FP: -0.1; NRP1-CendR mod: -19.5; TPT1 inh: -0.5; Fh CTSL1 inh: 20.1*

How did CN(C)c1ncnc2c1NC1=C(S2)C(=NCCCC(=O)O)CC(C)(C)C1 do in these assays?
Rpn11 block: -35.0; PHOSPHO1 block: 86.6*; HNF4A DNA FP: -3.4; NRP1-CendR mod: -7.5; TPT1 inh: -18.5; Fh CTSL1 inh: 1.5

Results for CCCCn1c(-c2ccc([N+](=O)[O-])cc2)n[nH]c1=S ?
Rpn11 block: -3.2; PHOSPHO1 block: 102.3*; HNF4A DNA FP: 4.3; NRP1-CendR mod: 6.3; TPT1 inh: 2.9; Fh CTSL1 inh: 6.0

Results for NS(=O)(=O)c1cccc(NC(=O)CSc2nnc(-c3ccncc3)n2C2CC2)c1 ?
Rpn11 block: 9.2; HNF4A DNA FP: -0.7; NRP1-CendR mod: -3.4

Results for CCOC(=O)C1=C(CSc2nc(-c3ccccc3)ccc2C#N)OC(N)=C(C#N)C1c1cccnc1 (centres undefined) ?
PHOSPHO1 block: 79.9*; HNF4A DNA FP: 32.1; NRP1-CendR mod: -110.2; TPT1 inh: 16.0; Fh CTSL1 inh: -2.3

What do the screens show for `COc1cccc(NC(=O)c2c(F)cccc2F)c1`?
Rpn11 block: -0.7; HNF4A DNA FP: -6.3; NRP1-CendR mod: 9.7; TPT1 inh: -1.2; Fh CTSL1 inh: -0.9

How did COC(=O)C(C)N(C#N)c1nc(NC(C)C)nc(SC)n1 (centres undefined) do in these assays?
Rpn11 block: -7.9; PHOSPHO1 block: 7.1; HNF4A DNA FP: 2.1; NRP1-CendR mod: 10.8; TPT1 inh: 0.6; Fh CTSL1 inh: 32.0*

How did O=C(NCCc1ccc(Cl)cc1)c1ccc2ccccc2n1 do in these assays?
Rpn11 block: -8.0; PHOSPHO1 block: 35.9; HNF4A DNA FP: 4.5; NRP1-CendR mod: 2.7; TPT1 inh: 2.7; Fh CTSL1 inh: 1.0

What do the screens show for `CN(C)CCCN(C(=O)c1ccc(S(=O)(=O)N(C)Cc2ccccc2)cc1)c1nc2cc3c(cc2s1)OCO3`?
Rpn11 block: 4.1; PHOSPHO1 block: 17.6; HNF4A DNA FP: 0.9; NRP1-CendR mod: 8.9; TPT1 inh: -3.5; Fh CTSL1 inh: 3.5

How did COc1cc(C2=NOC(C(=O)Nc3cc(C)on3)C2)cc(OC)c1OC (centres undefined) do in these assays?
Rpn11 block: 1.9; PHOSPHO1 block: 19.5; HNF4A DNA FP: 0.8; NRP1-CendR mod: -13.8; TPT1 inh: -1.5; Fh CTSL1 inh: -0.4

How did Cc1csc2nc(CSc3nc4ccccc4o3)cn12 do in these assays?
Rpn11 block: -3.5; PHOSPHO1 block: 61.2*; HNF4A DNA FP: 0.2; NRP1-CendR mod: -12.4; TPT1 inh: -2.8; Fh CTSL1 inh: 1.9

How did COc1cccc(C2CC(=O)N3CN(c4cccc(Cl)c4C)CSC3=C2C#N)c1OC (centres undefined) do in these assays?
Rpn11 block: 1.8; PHOSPHO1 block: 88.1*; HNF4A DNA FP: -3.9; NRP1-CendR mod: -13.8; TPT1 inh: -3.1; Fh CTSL1 inh: 2.9

How did Cc1sc(NC(=O)Cn2[nH]c(=O)c3ccccc3c2=O)nc1-c1ccccc1 do in these assays?
Rpn11 block: 25.6; PHOSPHO1 block: -1.3; HNF4A DNA FP: 4.7; NRP1-CendR mod: -31.8; TPT1 inh: 9.4; Fh CTSL1 inh: -1.4

What do the screens show for `c1ccc2c(c1)CC(N1CCCCC1)c1ccccc1S2` (centres undefined)?
Rpn11 block: -2.5; HNF4A DNA FP: 21.9; NRP1-CendR mod: 40.6*; TPT1 inh: 1.2; Fh CTSL1 inh: -0.1

Results for O=C(CCNC(=O)c1ccc(Br)cc1)Nc1ccccc1N1CCCC1 ?
Rpn11 block: -4.1; HNF4A DNA FP: -0.1; NRP1-CendR mod: -8.6; TPT1 inh: -1.2; Fh CTSL1 inh: -5.3

Results for Nc1nc2c(s1)C(=O)CC(c1ccccc1)C2 (centres undefined) ?
Rpn11 block: 7.7; PHOSPHO1 block: 60.1*; HNF4A DNA FP: -0.1; NRP1-CendR mod: 2.1; TPT1 inh: 2.4; Fh CTSL1 inh: -0.9

Results for CCc1cc2c(SCC(=O)N(CC)c3c(N)n(Cc4ccccc4)c(=O)[nH]c3=O)ncnc2s1 ?
Rpn11 block: 5.7; PHOSPHO1 block: 68.1*; HNF4A DNA FP: 3.8; NRP1-CendR mod: 2.9; TPT1 inh: 8.2; Fh CTSL1 inh: 6.7

Results for NS(=O)(=O)c1cccc(NC(=O)CN2CCc3ccccc32)c1 ?
Rpn11 block: 10.9; PHOSPHO1 block: -5.9; HNF4A DNA FP: 1.0; NRP1-CendR mod: -12.1; TPT1 inh: -37.8; Fh CTSL1 inh: -3.6

Results for CC(C)OC(=O)CSc1nnc(-c2ccncc2)n1N ?
Rpn11 block: -4.5; PHOSPHO1 block: -5.5; HNF4A DNA FP: -0.8; NRP1-CendR mod: 5.3; TPT1 inh: 2.0; Fh CTSL1 inh: 0.1

Results for Cn1nccc1C(=O)NC(=S)Nc1sc2c(c1C#N)CCCCC2 ?
Rpn11 block: 0.8; PHOSPHO1 block: 67.5*; HNF4A DNA FP: -0.9; NRP1-CendR mod: -6.0; TPT1 inh: 3.8; Fh CTSL1 inh: -9.0

How did Cc1c(Br)c([N+](=O)[O-])nn1CC(=O)N(C)Cc1ccccc1 do in these assays?
Rpn11 block: -1.9; PHOSPHO1 block: 12.9; HNF4A DNA FP: -1.7; NRP1-CendR mod: 4.3; TPT1 inh: -0.5; Fh CTSL1 inh: 2.7

Screens (PubChem)
